Reference: PubChem BioAssay (NCI)
This is part of a sample that, as a whole, favours compounds with a hit. Of some 79,000 tested, about 15% had one in any assay. Calls of active or inactive are those of the source. Cut-off read from the data, not from the text of the source: active = growth inhibition above about 70%; inactive = the rest. Where a SMILES comes first, the peptide text is derived from it. [ ]: non-standard residue; d: D form. The star is where a group is joined. Cbz = O=C(OCc1ccccc1)*; Nva = CCC[CH](N)C(=O)O

Assays:
[1] = NCI Yeast Anticancer Drug Screen. Data for the rad50 strain (AID 155);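 note: 0% = growth of vehicle-only cultures of the same strain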; conditions: S. cerevisiae rad50 strain growth inhibition; at 50.0 µM; active compounds read high
Summary of the method: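 Readout: growth inhibition relative to vehicle-treated cultures. Compound exposure was carried out in a genetically defined yeast strain deficient in DNA damage repair.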

[2] = NCI Yeast Anticancer Drug Screen. Data for the mec2-1 strain (AID 157); conditions: S. cerevisiae mec2-1 strain, at 50.0 µM, active compounds read high
Summary of the method: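 Test agents were screened against the mec2-1 yeast strain, with defined DNA repair or cell cycle alteration. Growth was scored as inhibition against vehicle-only controls.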

[3] = NCI Yeast Anticancer Drug Screen. Data for the sgs1 mgt1 strain (AID 161);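 note: 0% = growth of cultures given vehicle only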; conditions: S. cerevisiae sgs1 mgt1 strain, at 50.0 µM, active compounds read high
Summary of the method: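 Genetically altered yeast, compound exposure, growth inhibition relative to vehicle.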

[4] = NCI Yeast Anticancer Drug Screen. Data for the cln2 rad14 strain (AID 165);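 note: 0% = growth equal to vehicle treated cultures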; conditions: S. cerevisiae cln2 rad14 strain, at 50.0 µM, active compounds read high
Summary of the method: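 Growth of compound-exposed yeast (cln2 rad14 genotype) measured and expressed as inhibition relative to vehicle.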

[5] = NCI Yeast Anticancer Drug Screen. Data for the bub3 strain (AID 167); conditions: S. cerevisiae bub3 mutant strain, at 50.0 µM, active compounds read high
Summary of the method: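 Readout: yeast growth inhibition, expressed relative to vehicle-only wells. The test organism is a mutant strain from a panel with lesions in DNA repair or checkpoint genes.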

[6] = NCI Yeast Anticancer Drug Screen. Data for the mlh1 rad18 strain (AID 175); conditions: S. cerevisiae mlh1 rad18 strain growth inhibition; at 50.0 µM; active compounds read high
Summary of the method: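 In this whole-cell yeast screen, a strain with altered DNA damage repair is challenged with compound, and its growth is measured against matched vehicle-treated controls.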

Measured: growth inhibition

COc1ccc2c(c1)CCC1C2CCC2(C)C(=O)C(n3cnc4c(SC)ncnc43)CC12 (stereo not given)
inactive: [1] 42.3% | [2] 19.6% | [3] 58.4% | [4] 29.1% | [5] 25.2% | [6] 46.9%

COC(=O)c1[nH]c(=O)c(C#N)c(C(=O)OC)c1C(=O)c1cccnc1
inactive: [1] 2.95% | [2] -3.55% | [3] -5.2% | [4] 18.7% | [5] -17.4% | [6] 25.6%

O=C1CSC(c2cccc([N+](=O)[O-])c2)N1c1ccc(-n2c(-c3ccccc3)nc3ccccc3c2=O)cc1 (stereo not given)
inactive: [1] -10.8% | [2] -17.1% | [3] 11.9% | [4] -6.8% | [5] 34% | [6] 7.25%

COc1ccc2c3c([nH]c2c1[N+](=O)[O-])C(C)N(C)CC3 (stereo not given)
inactive: [1] -0.1% | [2] 7.5% | [3] 21.1% | [4] 25.3% | [5] 0.8% | [6] 33.2%

OCc1c(CO)c2cccn2c2c1cnn2-c1ccccc1
inactive: [1] 11.3% | [2] 1.45% | [3] 23.9% | [4] -64.9% | [5] -8.2% | [6] 11.2%

O=c1ccn2n1Cc1ccccc1C2
inactive: [1] -25.9% | [2] -20.8% | [3] -17.9% | [4] 13.3% | [5] -6.05% | [6] -20.6%

Cn1c(=O)cc(NC2OC(CO)C(O)C(O)C2O)[nH]c1=O (stereo not given)
inactive: [1] 2.1% | [2] -3.3% | [3] 24.8% | [4] -5.3% | [5] 0.75% | [6] 11.5%

O=NN(CCCl)C(=O)NC1CCC(C(=O)O)CC1 (stereo not given)
inactive: [1] 29.6% | [2] -2.05% | [3] -6.65% | [4] -7.8% | [5] -0.75% | [6] 2.4%

CNC(=S)Nc1cccc(C)c1
inactive: [1] -3.1% | [2] 2.65% | [3] 4.55% | [4] -8.55% | [5] -10.4% | [6] 4.05%

Nc1cc2c(cc1/C=C1\CCNC1=O)OCO2
inactive: [1] -5.65% | [2] -12.1% | [3] -22.2% | [4] -6.6% | [5] -11.8% | [6] -4.85%

Cc1nn2c(-c3ccccc3)cnnc2c1-c1ccccc1
inactive: [1] -19.4% | [2] -21.1% | [3] -12.8% | [4] -26.1% | [5] 6.75% | [6] -10.8%

CCCCCCCC/C=C\CCCCCCCC(=O)NCCN(CCN)C(=O)CCCCCCC/C=C\CCCCCCCC
inactive: [1] -20.9% | [2] -18.4% | [3] -16.8% | [4] -20.6% | [5] -41.9% | [6] -23.8%

C/C=C/C=C/c1nc(C#N)c(N)o1
inactive: [1] -7.6% | [2] -2.2% | [3] 1.55% | [4] 12.7% | [5] 15.3% | [6] -3.55%

CCCC(NC(=O)OCc1ccccc1)C(=O)NC(Cc1ccccc1)C(N)=O (stereo not given) (Cbz-[Nva]-Phe-NH2; configuration not given here)
inactive: [1] -6% | [2] -0.9% | [3] -3.45% | [4] -34.2% | [5] -5.5% | [6] 0.45%

CCOC(=O)N1c2ccccc2SC1C#N (stereo not given)
inactive: [1] 63.1% | [2] 40.1% | [3] 37.4% | [4] 1.85% | [5] 25.1% | [6] 27.4%

CCCCCCCCCCCCCCCCCCn1cnc2ncnc(Cl)c21
active: [5] 96.5%
inactive: [1] 6.95% | [2] 5.6% | [3] 8.15% | [4] 55.3% | [6] 32.7%

CCOc1ccc(/C=C2\N=C(c3ccccc3)OC2=O)cc1OC
inactive: [1] 8.5% | [2] 12.5% | [3] 4% | [4] 0.75% | [5] 5.85% | [6] 2.4%

CO[Si](CCCN)(OC)OC
inactive: [1] -0.65% | [2] -44.8% | [3] -13.4% | [4] -8.7% | [5] 11.8% | [6] 35.9%

CCOC(=O)Cc1c(C)cc(C)cc1C
inactive: [1] 18.9% | [2] -6.3% | [3] -10.4% | [4] 3.35% | [5] 15.7% | [6] 10.4%

CCN(CC)CCN(CCN(CC)CC)c1ccc2ccccc2c1
inactive: [1] 18.9% | [2] -12.8% | [3] 7.3% | [4] 5.05% | [5] 16.2% | [6] 32.5%

Nc1ccn(C2CC3OCC3O2)c(=O)n1 (stereo not given)
inactive: [1] -13.2% | [2] 24.9% | [3] -1.25% | [4] -5.7% | [5] 0.95% | [6] 0.65%

O=c1cc(-c2ccccc2)[nH]c2[nH]n(-c3ccccc3)c(=O)c12
inactive: [1] 8.55% | [2] 14.2% | [3] 24.8% | [4] -10.2% | [5] -9.55% | [6] 16.4%

COC(=O)c1[nH]c(=O)c(C#N)c(C(=O)OC)c1-c1ccc(F)cc1
inactive: [1] -4.55% | [2] -24.5% | [3] -15.4% | [4] -2% | [5] -21.2% | [6] -0.05%

CC1CCOC(C)(Cc2ccccc2)O1 (stereo not given)
inactive: [1] -2.8% | [2] -3.05% | [3] -6.9% | [4] -58.8% | [5] -18.1% | [6] -10.9%

N#Cc1c(Cl)cccc1N1CCSCC1
inactive: [1] 1.75% | [2] -20.8% | [3] 15.3% | [4] 18.2% | [5] -0.9% | [6] 0.1%

O=NNc1ccc(Sc2ccc(NN=O)nc2)cc1
inactive: [1] 4.65% | [2] -7.4% | [3] 8.45% | [4] 17% | [5] -3.15% | [6] 21.9%

C=CNC(=O)NC(=O)CSc1nnc(-c2ccccc2NC(=O)C(F)(F)F)c(=O)[nH]1
inactive: [1] 5.7% | [2] -4.95% | [3] -4% | [4] 14.9% | [5] 30.9% | [6] 5.4%

NC1NC(=O)C(CCCOc2ccc([N+](=O)[O-])cc2)C(c2ccccc2)N1 (stereo not given)
inactive: [1] 3.55% | [2] -11.8% | [3] 6.6% | [4] 2.35% | [5] 21.8% | [6] 10.4%

CCCC(O)(c1ccccc1)c1ccccc1
inactive: [1] 5.4% | [2] 2.95% | [3] -2.95% | [4] -6.4% | [5] -4.5% | [6] 4.5%

O=[N+]([O-])c1nccn1CCC[n+]1cccc2ccccc21
inactive: [1] -38.6% | [2] -17.2% | [3] -14.2% | [4] -14.9% | [5] -19.9% | [6] -13.4%

COC1OC(CO)C(O)C2OCCOCCOC3C(OC)OC(CO)C(O)C3OCCOCCOC12 (stereo not given)
inactive: [1] -2.65% | [2] -4.4% | [3] 5.9% | [4] -7.7% | [5] -0.5% | [6] 18.5%

Cc1cc(OC(C)C)cc(C)c1C(=O)OCC(C)CN1CCCC1 (stereo not given)
inactive: [1] 1.9% | [2] -16.8% | [3] 5.4% | [4] -15.1% | [5] -8.5% | [6] -18.2%

CCCN(CCC)c1ccc(C(=O)c2ccccc2)cc1
inactive: [1] -12.4% | [2] -3% | [3] -1% | [4] -33.8% | [5] 18.6% | [6] -6%

CCN(CC)CCOCCO
inactive: [1] -8.6% | [2] -16% | [3] -0.65% | [4] 11.7% | [5] 0.95% | [6] -2.15%

Cc1cc(OCCCC[N+](C)(C)Cc2ccc(Br)o2)c(C(C)C)cc1Cl
active: [1] 99.5% | [2] 99.5% | [3] 99.2% | [4] 99.3% | [5] 99.2% | [6] 99.3%

COc1ccc2[nH]c3c(c2c1)-c1ncncc1CC3
inactive: [1] 37.4% | [2] -9.65% | [3] -3.7% | [4] 6.1% | [5] 40.4% | [6] 24.4%

Cc1cc(S(=O)(=O)O)ccc1Cl
inactive: [1] -27.3% | [2] -8.2% | [3] -19.3% | [4] -38.9% | [5] -0.25% | [6] -31.8%

C1=NCCCCCCCN=Cc2ccccc2NCCNc2ccccc21
inactive: [1] 29.1% | [2] 23.8% | [3] 20.4% | [4] 32.4% | [5] 38.3% | [6] 44.6%

NC(CC(F)(F)F)C(=O)O (stereo not given)
inactive: [1] 22.9% | [2] 4.2% | [3] 16.7% | [4] 31.3% | [5] -2.65% | [6] 11.9%

NC(=S)N/N=C(\c1ccccc1)c1cccc2ccccc12
inactive: [1] 5.1% | [2] 50.7% | [3] 59% | [4] -35.3% | [5] 58.5% | [6] 33.5%
